Compounds with a hit are over-represented: about 12% of the library has one in this group of screens.
G9a inh: G9a (human) methyltransferase inhibition; Q96KQ7; G9a H3K9 monomethylation, AlphaScreen, 2 h; Potency, µM (doses to about 102 µM), inactives show at the highest dose activity, negative = inhibition, hits mostly inhibitors; 8.8% of 350,000 active; also: potency is read from the fitted curve at half-maximal effect; % is scaled to controls: 0 for no effect and ±100 for the full control effect; nearly all actives have a fitted effect of over 75% in size
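AlphaScreen detection with an anti-monomethyl H3K9 antibody quantified product after a 2 h room-temperature reaction containing 500 nM biotinylated H3K9 peptide, 20 µM SAM and 20 nM enzyme, which had been preincubated 15 min with compound.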
L3MBTL1 block: inhibitors of human L3MBTL1; Q9Y468; AlphaScreen L3MBTL1–H3K9me1 peptide binding; Potency, µM (titrated, usually from 57.1 µM), for inactives: top-dose activity, negative = inhibition, actives largely listed as inhibitors; 0.66% of 230,000 active; AID 485360; also: potency is read from the fitted curve at half-maximal effect; % is scaled to controls: 0 for no effect and ±100 for the full control effect; nearly all actives have a fitted effect of over 60% in size
Target sequence (Q9Y468 whole entry, looked up): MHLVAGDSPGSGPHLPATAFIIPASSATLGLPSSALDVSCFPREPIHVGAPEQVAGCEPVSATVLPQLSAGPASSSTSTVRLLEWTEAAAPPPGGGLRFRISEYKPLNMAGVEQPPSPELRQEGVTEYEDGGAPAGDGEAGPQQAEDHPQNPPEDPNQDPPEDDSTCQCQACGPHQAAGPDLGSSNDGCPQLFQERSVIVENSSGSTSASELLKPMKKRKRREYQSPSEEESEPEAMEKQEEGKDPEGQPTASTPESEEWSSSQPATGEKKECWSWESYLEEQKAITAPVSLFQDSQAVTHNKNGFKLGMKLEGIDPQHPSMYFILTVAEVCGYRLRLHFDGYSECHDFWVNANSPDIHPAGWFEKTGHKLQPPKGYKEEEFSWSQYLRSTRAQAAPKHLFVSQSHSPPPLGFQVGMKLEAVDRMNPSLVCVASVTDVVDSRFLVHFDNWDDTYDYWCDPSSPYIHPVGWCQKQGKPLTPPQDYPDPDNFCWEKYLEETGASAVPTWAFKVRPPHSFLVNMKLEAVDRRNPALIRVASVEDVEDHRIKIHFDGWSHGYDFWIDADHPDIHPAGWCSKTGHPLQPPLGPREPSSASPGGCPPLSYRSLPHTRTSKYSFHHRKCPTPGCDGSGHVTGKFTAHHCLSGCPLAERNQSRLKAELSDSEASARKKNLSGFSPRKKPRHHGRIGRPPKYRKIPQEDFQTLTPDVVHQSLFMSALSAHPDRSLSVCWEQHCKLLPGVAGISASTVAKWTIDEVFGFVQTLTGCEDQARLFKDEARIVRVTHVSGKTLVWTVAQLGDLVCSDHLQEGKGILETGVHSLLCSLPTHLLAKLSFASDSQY
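Read-out is AlphaScreen signal from streptavidin donor and nickel chelate acceptor beads (10 ug/mL final each) bridging L3MBTL1 (50 nM) and biotinylated K9-monomethylated H3(1-15) peptide (75 nM), after 30 min compound exposure at room temperature.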
HP1b chromo inh: inhibitors of HP1-beta chromodomain binding to methylated histone tails; AlphaScreen HP1-beta / biotin-H3K9me3 peptide binding; Potency, µM (highest dose often 114 µM), for inactives: top-dose activity change, negative = inhibition, hits mostly inhibitors; 0.56% of 390,000 active; also: potency is read from the fitted curve at half-maximal effect; nearly all actives have a fitted effect of over 70% in size
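AlphaScreen: HP1-beta (50 nM) preformed 30 min with biotin-H3(1-18)K9me3 peptide (50 nM) in PBS pH 7.4, 0.01% Tween-20. Compound added for 30 min at RT, then streptavidin donor/nickel chelate acceptor beads (10 ug/mL) for 30 min.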
BAZ2B inh: inhibitors of human BAZ2B bromodomain; Q9UIF8; AlphaScreen BAZ2B-H3K14Ac peptide displacement; Potency, µM (doses to about 114 µM), for inactives: at the top dose activity change, negative = inhibition, usual class: inhibitors; 4.4% of 360,000 active; AID 504333; also: potency is read from the fitted curve at half-maximal effect; % is scaled to controls: 0 for no effect and ±100 for the full control effect; nearly all actives have a fitted effect of over 60% in size
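BAZ2B 50 nM plus b-H3(5-23)K14Ac 50 nM, PBS pH 7.4/0.01% Tween-20, 30 min RT; compound added (max 110 uM), 30 min RT; streptavidin donor/Ni-chelate acceptor beads 10 ug/mL final, 20 min dark; AlphaScreen read.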
Sfp PPTase inh: blocks B. subtilis Sfp PPTase activity; Q9F4F7; Biochemical Sfp PPTase activity, qHTS; Potency, µM, for the others: largest response in the series, negative = inhibition, usual class: inhibitors; 3.5% of 310,000 active; AID 1490;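 also: the enzyme is Sfp with the accession as filed and its product quenches rhodamine fluorescence; potency is read from the fitted curve at half-maximal effect; 0% = enzyme reaction without inhibitor and -100% = no enzyme wells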
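Sfp 15 nM + cpd, 15 min RT; start w/ rhodamine-CoA 5 uM, BHQ-2-YbbR 12.5 uM (final); 50 mM Hepes pH 7.6, 10 mM MgCl2, 0.01% NP-40, 0.01% BSA; read 525/598 nm at 0 and 30 min.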
JMJD2A Tudor inh: JMJD2A Tudor domain (human) inhibition | O75164 | 4.4% of 390,000 active | Potency, µM (highest dose often 114 µM), for inactives: top-dose activity change, negative = inhibition, actives largely listed as inhibitors | AlphaScreen JMJD2A-Tudor / H3K4me3 peptide binding; also: potency is read from the fitted curve at half-maximal effect; % is scaled to controls: 0 for no effect and ±100 for the full control effect; nearly all actives have a fitted effect of over 50% in size
12-hLO 8HQ R1: confirmation of human 12-lipoxygenase inhibitors, 8HQ series round 1 | purified 12-hLO, cuvette UV 234 nm product formation | Potency, µM, actives largely listed as inhibitors | shares compounds with BAZ2B inh | AID 2163 | 60% of 35 active;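 active = compounds that slowed 12-hLO product formation enough to yield a measured IC50 potency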
JMJD2E inh: blocks human JMJD2E demethylase activity; shares compounds with BAZ2B inh; JMJD2E demethylase, FDH-coupled NADH fluorescence (FDH is formaldehyde dehydrogenase); Potency, µM (highest dose often 57 µM), inactives show at the highest dose activity, negative = inhibition, usual class: inhibitors; 89% of 130 active; AID 493212
ME-1 prolif: reduces ME-1 leukemia cell proliferation; shares compounds with BAZ2B inh; ME-1 cell proliferation, ATP luminescence, 48 h; Potency, µM (doses to about 56.1 µM), for the others: at the highest dose activity change, negative = inhibition, actives largely listed as inhibitors; 20% of 140 active
An asterisk follows results filed as active; i = inactive; ? = inconclusive; / = not tested or not shown; [ ] = dose if it differs, or a comment. Unless noted, calls follow the shape of the dose curve; as a rule, active = well fitted curve in the direction sought with a large enough effect; inconclusive = small, poorly fitted or top-dose-only effect, or another doubt; inactive = no such curve, though single readings can be large; an effect the other way counts as inactive or inconclusive.

SMILES	G9a inh	L3MBTL1 block	HP1b chromo inh	BAZ2B inh	Sfp PPTase inh	JMJD2A Tudor inh	ME-1 prolif	others
Cc1c(Cn2ccnc2)c2ccccc2n1CCC(=O)O	0.9%[12.7 µM]	/	/	/	16.2%	/	/
O=C(CN1C(=O)C2CCCCN2c2ccc(C(=O)N3CCCC3)cc21)NCc1ccccc1 (stereo not given)	1.7%[59 µM]	/	16.9%[57 µM]	-8.7%	/	-19.5%	/
CC(=O)NC(c1ccco1)c1cc(Cl)c2ccc(N3CCCCC3)nc2c1O (stereo not given)	3.98µM*	-6.4%	/	?	/	/	/	12-hLO 8HQ R1=i;JMJD2E inh=20.4µM*
Oc1ccccc1/C=N/Nc1ncc(Br)cn1	12.0%[59 µM]	-5.2%	30.0%	-33.2%	17.2%	-11.7%	35.5µM*
O=S(=O)(c1ccc2nc(-c3ccco3)c(-c3ccco3)nc2c1)N1CCOCC1	2µM*	-88.4%	-15.8%	50.1µM*	10µM*	79.4µM*	-11.0%[25.6 µM]
c1ccc(CSc2ccc(-c3ccccn3)nn2)nc1	46.9%	/	-4.5%	4.47µM*	-23.5%	?	?
CCOc1ccc(S(=O)(=O)N2CCC(N3CCN(Cc4ccc(C)cc4)C(=O)C3=O)CC2)cc1	5.0%[59 µM]	/	18.7%	1.6%	/	-1.0%	/
Brc1ccc(C2Nc3cccc4cccc(c34)N2)o1	20µM*	-22.9%	?	?	?	?	-22.2%
Cc1c(Cl)cccc1NC(=S)N(CCN(C)C)C(C)c1ccccn1 (stereo not given)	-0.6%	/	27.7%	50.1µM*	-21.7%	-8.8%	-3.4%[25.6 µM]
CN(CCNC(=O)c1cccc(N2CCCC2=O)c1)Cc1ccccc1	-15.3%	/	64.0%	12.2%	0.9%	-14.5%	/
Cc1c2c(c(O)c3c(O)cccc13)C(=O)O[C@H]2C1C(N(C)C)C(O)=C(C(N)=O)C(=O)[C@H]1O (stereo not given in full)	/	/	/	/	?	/	-13.5%
O=C1CSC2(C(=O)N(Cc3ccccc3F)c3ccccc32)N1c1cccc(C(F)(F)F)c1 (stereo not given)	?	/	-0.3%	-17.7%	/	-19.7%	/
CC(=O)Oc1cc(-c2coc3cc(OC(C)=O)c(OC(C)=O)c(OC(C)=O)c3c2=O)cc(OC(C)=O)c1OC(C)=O	-139.7%[2.33 µM]	/	/	/	-90.8%	/	4.2%
Cn1c(=O)c2c(nc(N3CCOCC3)n2Cc2ccccc2)n(C)c1=O	-29.7%[59 µM]	/	53.8%	0.8%	/	7.3%	/
O=c1oc2c(O)c(O)cc3c(=O)oc4c(O)c(O)cc1c4c23	1.26µM*	?	?	0.794µM*	?	0.708µM*	-8.3%
Nc1nc(-c2ccccc2)c(N=Nc2ccc(Cl)cc2)s1	2µM*	-18.4%	?	?	25.1µM*	?	1.9%[25.6 µM]
CCc1ccc(NC(=O)Cn2ccn(Cc3ccccc3OC)c(=O)c2=O)cc1	-1.0%[59 µM]	/	8.8%	-9.9%	/	-22.0%	/
CCC(=O)NC(c1cc(Cl)c2cccnc2c1O)C1CC1 (stereo not given)	19.2%[12.7 µM]	-11.2%	51.6%	31.6µM*	/	79.4µM*	/	12-hLO 8HQ R1=1.6µM*;JMJD2E inh=32.4µM*
N#CCCCS(=O)(=O)c1nnnn1-c1ccc(F)cc1Br	/	/	/	/	7.5%	/	/
Cc1ccccc1NC(=S)N(CCN(C)C)C(C)c1ccccn1 (stereo not given)	7.8%	/	38.1%	?	-4.0%	-11.8%	-8.8%[25.6 µM]
C=CCn1sc(N)c(C(=O)OCC)c1=S	-19.6%	-3.4%	8.4%	?	0.3%	-34.9%	/
CCOC(=O)C1=C(CN2CCN(c3ccc(Cl)cc3)CC2)NC(=O)NC1c1ccc(OC)cc1 (stereo not given)	-8.3%[59 µM]	/	-13.5%	?	/	?	/
COc1cc(/C=N/NC(=O)c2cncc(Br)c2)cc([N+](=O)[O-])c1O	?	31.6µM*	35.2%	8.91µM*	9.2%	-22.1%[11.4 µM]	35.5µM*
Cc1cc2c(s1)c1cnn(Cc3c(F)cccc3C(F)(F)F)c(=O)c1n2C	/	/	/	/	/	-16.4%	/
O=C(CSc1nnc(CNc2ccc(F)cc2)n1Cc1ccco1)N1CCOCC1	?	9.3%	54.0%	9.3%	-10.2%	-8.4%[57.1 µM]	/
SMILES	G9a inh	L3MBTL1 block	HP1b chromo inh	BAZ2B inh	Sfp PPTase inh	JMJD2A Tudor inh	ME-1 prolif	others
C=CN1CCCC1=O	/	/	/	/	5.4%	/	-11.0%
C#CCOCCOCCOCCNc1nc(N2CCN(C(=O)[C@H](CCCN=C(N)N)n3cc(C(N)[C@@H](C)CC)nn3)CC2)nc(N2CCN(C(=O)[C@H](CCC(=O)O)n3cc([C@@H](N)[C@H](C)CC)nn3)CC2)n1 (stereo not given in full)	/	3.4%	8.4%	/	/	?	/
COc1cc(C(=O)N/N=C/c2ccc(OC(=O)c3ccccc3)c(OC)c2)ccc1O	/	/	3.6%	-18.8%	-6.5%	-10.4%	/
Nc1ccc(N)c(C(=O)O)c1	7.94µM*	/	3.16µM*	3.98µM*	?	3.55µM*	-10.6%
CCOc1cc(Cn2c(-c3ccc(O)c(OCC)c3)nc3ccccc32)ccc1O	-36.2%[59 µM]	/	2.5%	-23.7%	/	?	/
Cc1cccc(-n2cnc(C(=O)N/N=C\c3ccc(Br)cc3)c2)n1	7.0%[59 µM]	/	37.1%	10.0%	6.8%	?	/
C[C@@H]1C(=O)CC2C(C)(C)CCC[C@]2(C)[C@@]1(O)CCc1ccoc1 (stereo not given in full)	/	/	/	/	-15.8%	/	/
COc1ccc(C)cc1NC(=O)C1CCN(S(=O)(=O)c2ccc3[nH]c4c(c3c2)CCCCC4)CC1	-30.5%[59 µM]	/	14.1%	-14.6%	/	-14.6%	/
COc1cc(C2c3cc4c(cc3C(OC3OC5COC(C)O[C@@H]5C(O)C3O)C3COC(=O)C23)OCO4)cc(OC)c1O (stereo not given in full)	-4.2%[2.33 µM]	/	/	/	-7.5%	/	0.794µM*
CCC(=O)NC(c1cc(Cl)c2cccnc2c1O)C(C)C (stereo not given)	26.1%[12.7 µM]	?	9.1%	79.4µM*	/	?	/	12-hLO 8HQ R1=1.2µM*;JMJD2E inh=20.4µM*
C#CCOCCOCCOCCNc1nc(N2CCOCC2)nc(N2CCN(C(=O)[C@H](CO)n3cc([C@@H](N)C(C)C)nn3)CC2)n1	/	11.3%	36.6%	/	/	-11.3%	/
Oc1c(C=Nc2cccnc2)sc2ccccc12	?	/	18.2%	?	-20.8%	-22.0%	/
O=C1C(CCC(O)c2ccc(F)cc2)C(c2ccc(O)cc2)N1c1ccc(F)cc1 (stereo not given)	-9.2%[2.33 µM]	/	/	/	14.8%	/	8.3%
O=c1[nH]cc(I)cc1I	-2.4%	6.6%	45.6%	3.2%	22.4µM*	-3.5%	-4.9%[25.6 µM]

Source: PubChem
